Screens deposited in PubChem by Broad Institute.
U2OS ROS induce – inducers of reactive oxygen species in cancer cells; 46,000 compounds, 2% hits; AID 624156; U2OS ROS induction, H2DCF-DA fluorescence; ROS induction (% of piperlongumine), % at 10 µM; in the data active = ROS induction above about 79%, passing the limit was not always enough
YB-1 expr inh – YB-1 expression inhibition; U2OS, qRT-PCR YB-1 vs CDIP delta delta Cp, 16 h; active compounds read high; zero = DMSO, each unit about twofold; delta delta Cp (YB-1 minus CDIP) (test concentration not listed); 30,000 compounds, 0.37% hits; AID 434959;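 active = delta delta Cp rounded down to an integer at or above 3, about 3 SD of DMSO wells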;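 also: higher means less YB-1 transcript or more CDIP transcript relative to DMSO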
NOMO-1 viab – STK33 inhibitor candidate reducing NOMO-1 cell viability | NOMO-1 AML viability, CellTiter-Glo luminescence, 72 h | inhibition, % (concentration not given with the values) | 37,000 compounds, 7.5% hits; in the data active = inhibition above about 80%
PD-1 reverse act – activators reversing PD-1 mediated T-cell inhibition; 29,000 tested, under 10 active; activation, % (test concentration not listed); primary human CD4 T cells, PD-L1 beads, CellTiter-Glo 96 h; call rule not given here
MITF inhib – MITF inhibition; TRPM1 promoter luciferase, luminescence, 24 h; inhibition, % (test concentration not listed); 37,000 compounds, 0.28% hits; in the data active = inhibition above about 85%;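 also: human melanocyte line stably carrying TRPM1 promoter luciferase reporter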
Large screens that a line does not name were inactive. The sample as a whole holds a higher share of hits than the screen did.

C=C(C(=O)O[C@H]1C/C(C)=C\CC/C(CO)=C\[C@H]2OC(=O)C(=C)[C@H]12)C(O)CO (some centres not stated)	none
C[C@@H]1CN([C@H](C)CO)C(=O)Cc2cc(NS(=O)(=O)c3ccccc3)ccc2O[C@H]1CN(C)Cc1ccc(Oc2ccccc2)cc1	none
Oc1ccc(Cl)c2cccnc12	NOMO-1 viab 110 (no result: PD-1 reverse act)
Cc1noc(C)c1S(=O)(=O)Nc1ccc2c(c1)CC(=O)N([C@@H](C)CO)C[C@H](C)[C@@H](CN(C)Cc1ccc(-c3ccccc3)cc1)O2	NOMO-1 viab 86
Cc1ccc(CN2C(=O)CSc3ccc(C(=O)NCC4CCCO4)cc32)cc1 (configuration not stated)	none (no result: YB-1 expr inh, NOMO-1 viab, PD-1 reverse act, MITF inhib)
Cc1ccc(-c2nnc(N3CCN(C(=O)CSc4nc(C)cc(C)n4)CC3)c3ccccc23)cc1	none (no result: U2OS ROS induce, YB-1 expr inh, PD-1 reverse act)
CC1(C)C(=O)C=C[C@@]2(C)C1CC(=O)[C@]1(C)C2CC[C@@]2(C)[C@H](c3ccoc3)OC(=O)[C@H]3O[C@]321 (some centres not stated)	NOMO-1 viab 88 (no result: PD-1 reverse act)
CCn1c(SCc2nc3ccccc3c(=O)[nH]2)nnc1-c1cc2cccc(OC)c2o1	none (no result: YB-1 expr inh)
CCCc1cc(=O)oc2cc(OC(C(=O)OCC)c3ccccc3)c(Cl)cc12 (configuration not stated)	none (no result: YB-1 expr inh, NOMO-1 viab, PD-1 reverse act, MITF inhib)
CC(C)CC(NS(=O)(=O)c1cccc2nsnc12)C(=O)O (configuration not stated)	none (no result: U2OS ROS induce, YB-1 expr inh, PD-1 reverse act)
C[C@H](CO)N1C[C@H](C)[C@H](CN(C)Cc2ccccc2)Oc2c(NC(=O)Nc3ccc4c(c3)OCO4)cccc2C1=O	NOMO-1 viab 84
C[C@@H]1CN([C@@H](C)CO)C(=O)c2cccc(NC(=O)Nc3ccc(F)cc3)c2O[C@@H]1CN(C)Cc1ccc(Cl)c(Cl)c1	NOMO-1 viab 93
COc1ccc(C(NC(=O)c2ccccc2)c2ccc3cccnc3c2O)c(OC)c1 (configuration not stated)	NOMO-1 viab 109, MITF inhib inconclusive (no result: YB-1 expr inh)
Cn1c(=S)[nH]c2sc3c(c2c1=O)CCC(C(C)(C)C)C3 (configuration not stated)	NOMO-1 viab 123.2
Cc1ccc(S(=O)(=O)Nc2ccc3c(c2)CC(=O)N([C@H](C)CO)C[C@@H](C)[C@H](CN(C)Cc2ccc(-c4ccccc4)cc2)O3)cc1	U2OS ROS induce inconclusive, NOMO-1 viab 95
O=C(COc1ccc([N+](=O)[O-])cc1)Nc1cc(Cl)ccc1O	none (no result: YB-1 expr inh)
COC(=O)C1=C2C(=O)c3c(O)cc(CO)cc3OC2C(O)C=C1 (configuration not stated)	U2OS ROS induce 146.1, NOMO-1 viab 107.8
COc1ccc(S(=O)(=O)N(C)C[C@H]2Oc3ccc(NC(=O)Nc4ccc(C(F)(F)F)cc4)cc3C(=O)N([C@H](C)CO)C[C@H]2C)cc1	NOMO-1 viab 88.1
C[C@@H]1CN([C@H](C)CO)C(=O)Cc2cc(NC(=O)Nc3ccc(C(F)(F)F)cc3)ccc2O[C@H]1CN(C)Cc1ccc(C(=O)O)cc1	none
COc1ccc(-c2nsc(SCC(=O)c3ccc(Cl)cc3)n2)cc1	none (no result: YB-1 expr inh, NOMO-1 viab, PD-1 reverse act, MITF inhib)
CC1(C)CC[C@]2(C(=O)O[C@@H]3O[C@H](CO)[C@@H](O)[C@H](O)[C@H]3O)CC[C@]3(C)C(=CCC4[C@@]5(C)CC[C@H](OC6O[C@H](CO)[C@@H](O)[C@H](O[C@@H]7O[C@H](CO)[C@@H](O)[C@H](O)[C@H]7O)[C@H]6O)C(C)(C)C5CC[C@]43C)[C@@H]2C1 (some centres not stated)	none (no result: NOMO-1 viab, PD-1 reverse act, MITF inhib)
COc1ccc(OC)c(NS(=O)(=O)c2cccc3cccnc23)c1	none (no result: YB-1 expr inh)
C[C@@H]1CN([C@H](C)CO)C(=O)c2cccc(NC(=O)Nc3ccccc3)c2O[C@@H]1CN(C)Cc1ccc(Cl)c(Cl)c1	NOMO-1 viab inconclusive
CC1(C)C=Cc2c(cc3occ(-c4ccc5c(c4)OCO5)c(=O)c3c2O)O1	none (no result: PD-1 reverse act)
C[C@@H]1CN([C@@H](C)CO)C(=O)c2cccc(NC(=O)Nc3ccc(F)cc3)c2O[C@H]1CN(C)S(=O)(=O)c1cn(C)cn1	none
COc1ccc(C2C(C(=O)Nc3cc(OC)c(Cl)cc3OC)=C(C)Nc3ncnn32)c(OC)c1 (configuration not stated)	U2OS ROS induce 136.4 (no result: YB-1 expr inh)
C[C@@H]1CN([C@@H](C)CO)C(=O)c2cc(NC(=O)Nc3ccc(C(F)(F)F)cc3)ccc2O[C@H]1CN(C)C(=O)Nc1ccc(F)cc1	none (no result: PD-1 reverse act)
Cc1ccc(S(=O)(=O)Nc2ccc3c(c2)CC(=O)N([C@H](C)CO)C[C@@H](C)[C@@H](CN(C)Cc2ccc(Cl)c(Cl)c2)O3)cc1	NOMO-1 viab 116.3
Cc1cccc(C)c1NC(=O)CC(C(=O)O)N(C)C (configuration not stated)	none (no result: YB-1 expr inh)
COc1ccccc1NC(=O)C1=C(C)Nc2ncnn2C1c1ccccc1OCc1ccccc1 (configuration not stated)	none (no result: YB-1 expr inh)
C[C@H](CO)N1C[C@H](C)[C@@H](CN(C)Cc2ccc(Oc3ccccc3)cc2)Oc2ccc(NC(=O)Nc3cccc4ccccc34)cc2C1=O	NOMO-1 viab 104
CC(NS(=O)(=O)c1ccc(Cl)cc1)C(=O)Nc1ccc(Oc2ccccc2)cc1 (configuration not stated)	none (no result: YB-1 expr inh)
NC(N)=Nc1nc(-c2ccc(-c3ccccc3)cc2)cs1	NOMO-1 viab 115
C[C@@H]1CCCCO[C@@H](CN(C)C(=O)Nc2ccc(C(F)(F)F)cc2)[C@@H](C)CN([C@H](C)CO)C(=O)c2cc(NS(=O)(=O)c3cccs3)ccc2O1	NOMO-1 viab 114
Nc1c2c(nc3ccccc13)CCCC2	none (no result: PD-1 reverse act)
C[C@H](CO)N1C[C@H](C)[C@H](CN(C)C(=O)Nc2cccc3ccccc23)Oc2ccc(NC(=O)Cc3cn(C)c4ccccc34)cc2C1=O	NOMO-1 viab 88
CCCn1c(-c2ccc(S(=O)(=O)N3CCOCC3)cc2)csc1=Nc1ccccc1	U2OS ROS induce 83 (no result: YB-1 expr inh, NOMO-1 viab, PD-1 reverse act, MITF inhib)
CCc1nc(SCC(=O)N2CCCc3ccccc32)n[nH]1	none (no result: YB-1 expr inh)
C[C@@H]1CN([C@@H](C)CO)C(=O)c2cc(NC(=O)Nc3ccc(C(F)(F)F)cc3)ccc2O[C@H]1CN(C)C(=O)Nc1ccc(C(F)(F)F)cc1	NOMO-1 viab 104.7
COc1ccc(C2NC(=S)NC(C)=C2C(=O)Nc2cc(OC)c(Cl)cc2OC)c(OC)c1 (configuration not stated)	none (no result: U2OS ROS induce, YB-1 expr inh, PD-1 reverse act)
OC(CNCc1ccccc1)Cn1c2ccc(Cl)cc2c2cc(Cl)ccc21 (configuration not stated)	none (no result: YB-1 expr inh, NOMO-1 viab, PD-1 reverse act, MITF inhib)
Cc1ccc(S(=O)(=O)Nc2ccc3c(c2)CC(=O)N([C@@H](C)CO)C[C@@H](C)[C@@H](CN(C)Cc2ccc(Cl)c(Cl)c2)O3)cc1	NOMO-1 viab 83.4
O=C(Cn1nc(Cc2cccnc2)c2ccccc2c1=O)Nc1ccc(Oc2ccccc2)cc1	none (no result: YB-1 expr inh, NOMO-1 viab, PD-1 reverse act, MITF inhib)
Cc1cc(C)nc(SC(C)C(=O)Nc2ccc(Cl)cc2)n1 (configuration not stated)	none (no result: U2OS ROS induce, YB-1 expr inh, PD-1 reverse act)
